# Measured values published in PubChem BioAssay (EPA / NIEHS).
# Values joined by “and” are separate entries in the source; they are usually repeats but may differ in a detail not shown here. Equal entries are not always repeated. Records with an inconclusive call do not appear. Some structures have more than one record in an assay (separate samples or runs), and their calls can disagree. Active and inactive are the calls of the source. How the source made its calls: active means hit-call score of the fitted dose curve at least 0.9, where 1 is the maximum; inconclusive means response in the unintended direction; inactive means score below 0.9.
# Target: Estrogen receptor (Homo sapiens) (UniProt P03372)
# Test: ATG_ERa_TRANS: Attagene TRANS-FACTORIAL HepG2 Assay for human Estrogen Receptor alpha (ERa) (AID 2282970)
# Conditions: HepG2 Attagene TRANS ERa GAL4 reporter, mRNA
# Experimental: ATG_TRANS is a cell-based, multiplexed-readout assay that uses HepG2, a human liver cell line, with measurements taken at 24 hours after chemical dosing in a 24-well plate.ATG_ERa_TRANS is one of 30 assay component(s) measured or calculated from the ATG_TRANS assay. It is designed to make measurements of mRNA induction, a form of inducible reporter, as detected with fluorescence intensity signals by Reverse transcription polymerase chain reaction (RT-PCR) and Capillary electrophoresis technology.Data from the assay component ATG_ERa_TRANS was analyzed into 1 assay endpoint. This assay endpoint, ATG_ERa_TRANS, was analyzed in the positive analysis fitting direction relative to DMSO as the negative control and baseline of activity. Using a type of inducible reporter, measures of mRNA for gain-of-signal activity can be used to understand the reporter gene at the transcription factor-level as they relate to the gene ESR1. Furthermore, this assay endpoint can be referred to as a primary readout, because this assay has produced multiple assay endpoints where this one serves a reporter gene function. To generalize the intended target to other relatable targets, this assay endpoint is annotated to the nuclear receptor intended target family, where the subfamily is steroidal.
# Human liver HepG2 cells are transiently transfected with multiple reporter transcription units (MRTUs) in 6-well plates using FuGene 6 reagent (Roche; 3 ml FuGene/1 mg DNA). The MRTU constructs are regulated by a cis-regulating element (promoter). […] A major difference between the CIS and TRANS system is that in CIS activities of endogenous TFs are measured, whereas the TRANS assay evaluates changes in activities of exogenous, chimeric NR-Gal4 proteins. […] At the end of 24 hour incubation, total RNA was isolated using TriZol reagent (Invitrogen). The isolated RNA is then reverse-transcribed using oligo(dT) primer and Mo-MLV reverse transcriptase (Invitrogen) with DNAse I (Ambion) treatment for 30 min. The one-tenth of the produced cDNA was amplified by PCR using Taq DNA polymerase (Invitrogen) and two reporter sequence-specific primers. The PCR products were fluorescently labeled by primer extension with 6-arboxyfluorescein (6-FAM) 5'-labeled reporter sequence-specific primer (2 min at 95 C, 20 s at 68 C and 10 min at 72 C) and these products were digested with 5U of HpaI (New England Biolabs) for 2h at 37 C. […] The raw capillary electrophoresis data was processed using Attagraph software (Attagene).
# Estrogen receptor (Homo sapiens), sequence (P03372 whole entry, looked up): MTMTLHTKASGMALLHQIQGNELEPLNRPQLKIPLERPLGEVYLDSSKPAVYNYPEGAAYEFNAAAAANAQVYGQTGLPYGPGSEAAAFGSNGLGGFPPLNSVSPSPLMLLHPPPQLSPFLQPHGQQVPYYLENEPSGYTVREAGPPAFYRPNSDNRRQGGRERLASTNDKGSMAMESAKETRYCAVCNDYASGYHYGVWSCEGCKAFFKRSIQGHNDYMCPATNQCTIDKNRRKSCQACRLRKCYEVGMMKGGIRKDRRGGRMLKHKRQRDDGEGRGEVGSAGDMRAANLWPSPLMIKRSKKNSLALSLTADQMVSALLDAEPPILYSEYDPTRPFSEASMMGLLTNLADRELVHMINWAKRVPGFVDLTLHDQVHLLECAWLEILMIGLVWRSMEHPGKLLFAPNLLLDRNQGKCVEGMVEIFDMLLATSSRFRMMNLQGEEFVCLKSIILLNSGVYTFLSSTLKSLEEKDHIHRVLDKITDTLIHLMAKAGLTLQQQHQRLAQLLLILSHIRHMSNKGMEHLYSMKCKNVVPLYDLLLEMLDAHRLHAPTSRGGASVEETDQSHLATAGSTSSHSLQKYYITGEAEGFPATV
Compound,outcome,AC50
Fc1ccc(Oc2ccnc3cc(Cl)cc(Cl)c23)cc1,inactive,–
OC(c1ccc(Cl)cc1)(c1cncnc1)c1ccccc1Cl (stereo not given),inactive,3.2 µM (active)
COc1nc(NC(C)C)nc(NC(C)C)n1,inactive,–
CCc1nn(C)c(C(=O)NCc2ccc(C(C)(C)C)cc2)c1Cl,inactive,–
O=C(O)COc1nc(Cl)c(Cl)cc1Cl,inactive,–
COc1ccc(C(c2ccc(OC)cc2)C(Cl)(Cl)Cl)cc1,inactive,1.53 µM (active) [middle of 4 runs]
CCCCNC(=O)OCC#CI,inactive,25.4 µM (active)
N#Cc1nn(-c2c(Cl)cc(C(F)(F)F)cc2Cl)c(N)c1S(=O)C(F)(F)F (stereo not given),inactive,11.8 µM (active)
C=CCC1=C(C)C(OC(=O)C2C(C=C(C)C)C2(C)C)CC1=O (stereo not given),inactive,26.8 µM (active)
O=C(Nc1ccccc1)Nc1ccnc(Cl)c1,inactive,–
CNC(=O)ON=CC(C)(C)SC,inactive,–
COC(=O)N(OC)c1ccccc1COc1ccn(-c2ccc(Cl)cc2)n1,inactive,–
COP(N)(=O)SC (stereo not given),inactive,–
CC(C)Oc1cc(-n2nc(C(C)(C)C)oc2=O)c(Cl)cc1Cl,inactive,–
C=CC1(C)OC(=O)N(c2cc(Cl)cc(Cl)c2)C1=O (stereo not given),inactive,–
CC1COC(Cn2cncn2)(c2ccc(Oc3ccc(Cl)cc3)cc2Cl)O1 (stereo not given),inactive,–
CCOC(=O)C(Cl)Cc1cc(-n2nc(C)n(C(F)F)c2=O)c(F)cc1Cl (stereo not given),inactive,–
C#CCOS(=O)OC1CCCCC1Oc1ccc(C(C)(C)C)cc1 (stereo not given),inactive,–

Compound,outcome,AC50
CCCCC(CC)COC(=O)c1ccccc1C(=O)OCC(CC)CCCC (stereo not given),inactive,–
O=C(O)c1nc(Cl)ccc1Cl,inactive,–
N#Cc1cc(Br)c(O)c(Br)c1,inactive,–
Cc1cc(Cl)ccc1OCC(=O)O,inactive,–
COc1nc(C)nc(NC(=O)NS(=O)(=O)c2ccccc2Cl)n1,inactive,–
CC(C)(C)c1ccc(CSc2cnn(C(C)(C)C)c(=O)c2Cl)cc1,–,26.5 µM (active)
COC(=O)C=C(C)OP(=O)(OC)OC,inactive,–
CCOP(=S)(OCC)SCn1c(=O)oc2cc(Cl)ccc21,–,29.9 µM (active)
CC1=C(C(=O)Nc2ccccc2)SCCO1,inactive,–
COc1cnc(OC)n2nc(NS(=O)(=O)c3c(OCC(F)F)cccc3C(F)(F)F)nc12,inactive,–
CC(C)C1(C)N=C(c2nc3ccccc3cc2C(=O)O)NC1=O (stereo not given),inactive,–
CO/C=C(/C(=O)OC)c1ccccc1Oc1cc(Oc2ccccc2C#N)ncn1,inactive,–
Oc1ccccc1-c1ccccc1,–,31.1 µM (active) and 27.8 µM (active)
CCON=C(CC)C1=C(O)CC(c2c(C)cc(C)cc2C)CC1=O (stereo not given),inactive,–
CCCCNC(=O)n1c(NC(=O)OC)nc2ccccc21,inactive,–
CCCCOC(=O)c1ccccc1C(=O)OCCCC,inactive,–
CON(C)C(=O)Nc1ccc(Cl)c(Cl)c1,inactive,–
